Results published in the supplement of paper PMC10981050.
Structures can show the parent of a compound that is named as a salt.

tested on: MARIMO; test: cell viability relative to vehicle control; higher = less cytotoxic; conditions: 10 µM; SRSF2 genotype: SRSF2 P95H/wt
In short: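 Each screen used CRISPR-edited mutant and wild-type clones from four leukaemia lines. Compounds were acoustically dispensed at a single 10 µM dose, and CellTiter-Glo luminescence was read after 48 h with the supernatant first removed. Viability was analysed in Genedata Screener and given as percent of the on-plate vehicle control.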

SMILES	cell viability
CCC(=O)OCC(=O)[C@@]1(OC(=O)CC)[C@@H](C)C[C@H]2[C@@H]3CCC4=CC(=O)C=C[C@]4(C)[C@@]3(F)[C@@H](O)C[C@@]21C [Betamethasone Dipropionate (Diprolene)]	106%
O=C(O)c1cc(I)ccc1NC(=O)[C@H](Cc1ccccc1)NCc1ccccc1	99.9%
C=CC(=O)N1CC[C@@H](Oc2nc(Nc3ccc(N4CCC(N5CCN(C)CC5)CC4)cc3)c(C(N)=O)nc2CC)C1 [ASP8273 (Naquotinib)]	26.7%
O=c1c(-c2ccc(O)cc2)coc2c([C@@H]3O[C@H](CO)[C@@H](O)[C@H](O)[C@H]3O)c(O)ccc12 [Puerarin (Kakonein)]	98.6%
COc1ccc(-n2nc(C(N)=O)c3c2C(=O)N(c2ccc(N4CCCCC4=O)cc2)CC3)cc1 [Apixaban]	97.9%

same assay, conditions: 10 µM; SRSF2 genotype: SRSF2 wt/wt

SMILES	cell viability
Cc1csc(-c2nnc(Nc3ccc(Oc4ncccc4-c4ccnc(N)n4)cc3)c3ccccc23)c1	77.7%
CN1CCC(c2c(O)cc(O)c3c(=O)cc(-c4ccccc4Cl)oc23)C(O)C1 (stereo not given) [Flavopiridol (Alvocidib) HCl]	4.66%
Cc1ccc(C(C)C)c(O)c1 [Thymol]	102%
CN1CCN(c2ccc(Nc3cc(-c4cccc(-n5ccc6cc(C7CC7)cc(F)c6c5=O)c4CO)cn(C)c3=O)nc2)CC1	0.49%
NS(N)(=O)=O [Sulfamide]	103%
COc1ccc(Oc2cc(C)c(-c3csc(NC(=O)c4ccncc4)n3)c(C)c2)cc1	37.6%
Cc1c(O)c(=O)ccn1C [Deferiprone]	102%
CCCCCCNC(=O)n1cc(F)c(=O)[nH]c1=O [Carmofur]	81%
C[C@@H]1COCCN1c1cc(C2([S@](C)(=N)=O)CC2)nc(-c2cc[nH]c3nccc2-3)n1	20.1%
Cc1nc(Nc2cnn(C3CCNCC3)c2)nc2c1N(C)C(=O)c1cc3ccccc3cc1N2C	63.7%
CCCOc1ccc2[nH]c(NC(=O)OC)nc2c1 [Oxibendazole]	7.72%
COC1=CC(=O)c2ccccc2C1=O [2-Methoxy-1,4-naphthoquinone]	48%
CC(=O)c1ccc2c(c1)c1cc(C(C)=O)ccc1n2CCNC(C)C	2.54%
CC(C(=O)O)c1ccc2c(c1)CC(=O)c1ccccc1S2 (stereo not given) [Zaltoprofen]	103%
CC(C)Oc1ccc(C(=O)N[C@H](CNC(=O)CN(C)C)Cc2ccc(-c3cn4cccc([C@H](C)O)c4n3)cc2)cc1Cl	26.3%
NC(=O)c1cccc2cn(-c3ccc([C@@H]4CCCNC4)cc3)nc12 [MK-4827(Niraparib) tosylate]	64.4%
O=C(O)Cc1ccccc1Nc1c(Cl)cccc1Cl [Diclofenac Sodium]	110%
C#CC1(O)CC[C@H]2[C@@H]3CCC4=CC(=O)CC[C@@H]4[C@H]3CC[C@@]21CC (stereo not given in full) [Norgestrel]	103%
COC(=O)C1=C(C)NC(C)=C(C(=O)OCCN2CCN(C(c3ccccc3)c3ccccc3)CC2)C1c1cccc([N+](=O)[O-])c1 (stereo not given) [Manidipine (Manyper)]	58.5%
CN(C)N(C)C(=O)[C@@]1(Cc2ccccc2)CCCN(C(=O)[C@@H](Cc2c[nH]c3ccccc23)NC(=O)C(C)(C)N)C1 [Anamorelin]	74.3%

SMILES	cell viability
O=C(O)CCCCC(CCSCc1ccccc1)SCc1ccccc1 (stereo not given)	111%
COc1ccc(C(=O)C(=O)c2ccc(OC)cc2)cc1	105%
CNC(=O)c1cc(Oc2ccc(NC(=O)Nc3ccc(Cl)c(C(F)(F)F)c3)cc2)ccn1 [Sorafenib Tosylate]	29.3%
C[C@@H](O)[C@H]1C(=O)N2C(C(=O)O)=C(S[C@@H]3CN[C@H](C(=O)N(C)C)C3)[C@H](C)[C@H]12 [Meropenem]	96.9%
COC(=O)C1=C(C)NC(C)=C(C(=O)OCC(C)C)C1c1ccccc1[N+](=O)[O-] (stereo not given) [Nisoldipine]	58.6%
COc1cccc(/C=N/N(C(=O)C(F)(F)F)c2ccc(C)cc2C)c1	102%
CN(CC(=O)N(Cc1ccc(C2CCCCC2)cc1)c1ccc(C(=O)O)cc1)S(=O)(=O)c1c(F)c(F)c(F)c(F)c1F	2.43%
C=CC(=O)Nc1cccc(Oc2nc(Nc3ccc(N4CCN(C)CC4)cc3)ncc2Cl)c1	18.8%
CO[C@@]12[C@H](COC(N)=O)C3=C(C(=O)C(C)=C(N)C3=O)N1C[C@@H]1N[C@@H]12 [Mitomycin C]	2.95%
Clc1cccc(-c2nnnn2Cc2cccnc2)c1Cl	101%
Cc1cccc(Nc2ccncc2S(=O)(=O)NC(=O)NC(C)C)c1 [Torsemide (Demadex)]	103%
O=c1cc(-c2ccc(O)cc2)oc2cc(O)c([C@@H]3O[C@H](CO)[C@@H](O)[C@H](O)[C@H]3O)c(O)c12 [Isovitexin]	93.6%
C=C1[C@@H]2CC[C@@H](C2)C1(C)C [Camphene]	111%
CN(C)c1cccc(-c2c3c(=O)n(-c4ccccc4Cl)[nH]c3cc(=O)n2C)c1	126%
CO[C@H]1C[C@@H]2CC[C@@H](C)[C@@](O)(O2)C(=O)C(=O)N2CCCC[C@H]2C(=O)O[C@H]([C@H](C)C[C@@H]2CC[C@H](n3cnnn3)[C@H](OC)C2)CC(=O)[C@H](C)/C=C(\C)[C@@H](O)[C@@H](OC)C(=O)[C@H](C)C[C@H](C)/C=C/C=C/C=C/1C [Zotarolimus (ABT-578)]	76.9%
CCC(=O)OCC(=O)[C@@]1(OC(=O)CC)[C@@H](C)C[C@H]2[C@@H]3CCC4=CC(=O)C=C[C@]4(C)[C@@]3(F)[C@@H](O)C[C@@]21C [Betamethasone Dipropionate (Diprolene)]	109%
O=C(O)c1cc(I)ccc1NC(=O)[C@H](Cc1ccccc1)NCc1ccccc1	103%
C=CC(=O)N1CC[C@@H](Oc2nc(Nc3ccc(N4CCC(N5CCN(C)CC5)CC4)cc3)c(C(N)=O)nc2CC)C1 [ASP8273 (Naquotinib)]	29.7%
O=c1c(-c2ccc(O)cc2)coc2c([C@@H]3O[C@H](CO)[C@@H](O)[C@H](O)[C@H]3O)c(O)ccc12 [Puerarin (Kakonein)]	101%
COc1ccc(-n2nc(C(N)=O)c3c2C(=O)N(c2ccc(N4CCCCC4=O)cc2)CC3)cc1 [Apixaban]	112%
